One may read the residual activity as the signal under treatment as a percentage of the control signal.

Residual activity data for one molecule are collected here from ChEMBL document CHEMBL2218924, “A broad activity screen in support of a chemogenomic map for kinase signalling research and drug discovery” (Biochem J, 2013).

Molecules are shown by their SMILES.

Test [1] addresses T1, Ephrin type-A receptor 3 (Homo sapiens) (UniProt P29320).
T1 sequence (whole entry): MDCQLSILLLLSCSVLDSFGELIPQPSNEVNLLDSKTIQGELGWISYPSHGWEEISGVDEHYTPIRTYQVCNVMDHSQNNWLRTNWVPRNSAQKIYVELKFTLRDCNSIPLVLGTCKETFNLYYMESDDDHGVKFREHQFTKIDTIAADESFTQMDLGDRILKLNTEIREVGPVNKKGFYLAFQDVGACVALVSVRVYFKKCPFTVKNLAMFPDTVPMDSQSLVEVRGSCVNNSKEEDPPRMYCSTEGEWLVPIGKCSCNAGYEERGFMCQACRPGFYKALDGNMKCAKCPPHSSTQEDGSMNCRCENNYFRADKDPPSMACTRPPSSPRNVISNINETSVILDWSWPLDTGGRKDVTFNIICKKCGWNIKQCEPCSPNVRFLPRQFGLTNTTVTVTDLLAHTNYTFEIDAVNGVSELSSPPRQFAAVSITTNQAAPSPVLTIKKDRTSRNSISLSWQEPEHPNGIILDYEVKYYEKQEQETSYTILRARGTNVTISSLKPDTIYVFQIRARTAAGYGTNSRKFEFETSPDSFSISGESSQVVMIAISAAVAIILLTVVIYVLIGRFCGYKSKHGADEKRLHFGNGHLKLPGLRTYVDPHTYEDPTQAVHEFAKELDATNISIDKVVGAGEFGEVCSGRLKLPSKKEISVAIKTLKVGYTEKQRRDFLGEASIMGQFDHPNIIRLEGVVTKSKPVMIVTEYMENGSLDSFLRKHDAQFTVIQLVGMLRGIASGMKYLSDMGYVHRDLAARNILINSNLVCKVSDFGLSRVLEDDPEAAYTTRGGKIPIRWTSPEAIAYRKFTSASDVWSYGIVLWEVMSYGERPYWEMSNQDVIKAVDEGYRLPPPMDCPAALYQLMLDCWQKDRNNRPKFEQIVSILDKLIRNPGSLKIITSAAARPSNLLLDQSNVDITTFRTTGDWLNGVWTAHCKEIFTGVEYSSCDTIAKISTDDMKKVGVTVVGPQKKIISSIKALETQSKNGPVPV
The following applies: at 10 µM.

Test [2] deals with Ephrin type-A receptor 4 (Homo sapiens) (UniProt P54764). The conditions noted are these: at 1 µM.
Chain of Ephrin type-A receptor 4 (Homo sapiens) (P54764 whole entry): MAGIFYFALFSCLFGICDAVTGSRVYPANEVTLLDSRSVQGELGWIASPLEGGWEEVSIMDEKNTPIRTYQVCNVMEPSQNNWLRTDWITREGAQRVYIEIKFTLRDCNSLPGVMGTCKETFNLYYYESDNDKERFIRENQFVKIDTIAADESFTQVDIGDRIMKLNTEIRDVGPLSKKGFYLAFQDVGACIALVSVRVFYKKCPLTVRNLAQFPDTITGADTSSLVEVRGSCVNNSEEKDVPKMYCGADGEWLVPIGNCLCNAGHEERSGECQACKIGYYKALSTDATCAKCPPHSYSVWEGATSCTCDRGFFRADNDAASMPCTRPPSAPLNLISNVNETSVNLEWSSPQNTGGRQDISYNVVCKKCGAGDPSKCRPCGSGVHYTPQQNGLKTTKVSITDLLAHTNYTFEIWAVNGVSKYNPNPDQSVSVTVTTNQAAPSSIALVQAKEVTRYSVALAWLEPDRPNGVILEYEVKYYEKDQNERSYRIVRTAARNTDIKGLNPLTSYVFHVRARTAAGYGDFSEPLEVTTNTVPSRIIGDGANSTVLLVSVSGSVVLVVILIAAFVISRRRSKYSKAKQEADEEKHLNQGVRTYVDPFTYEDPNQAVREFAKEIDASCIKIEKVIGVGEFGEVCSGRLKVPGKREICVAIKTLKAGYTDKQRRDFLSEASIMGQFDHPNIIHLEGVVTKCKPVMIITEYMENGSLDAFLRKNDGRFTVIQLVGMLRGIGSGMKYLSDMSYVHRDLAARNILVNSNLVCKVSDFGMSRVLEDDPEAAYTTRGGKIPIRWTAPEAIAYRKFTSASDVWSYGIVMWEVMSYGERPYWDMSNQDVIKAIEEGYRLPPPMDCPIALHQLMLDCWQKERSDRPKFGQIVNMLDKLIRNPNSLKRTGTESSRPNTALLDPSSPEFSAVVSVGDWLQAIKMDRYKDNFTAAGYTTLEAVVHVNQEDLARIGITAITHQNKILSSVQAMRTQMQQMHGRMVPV
The target is the same in test [3]. The conditions noted are these: at 10 µM.
The target of test [4] is Ephrin type-A receptor 5 (Homo sapiens) (UniProt P54756). The conditions noted are these: at 1 µM.
Chain of Ephrin type-A receptor 5 (Homo sapiens) (P54756 whole entry): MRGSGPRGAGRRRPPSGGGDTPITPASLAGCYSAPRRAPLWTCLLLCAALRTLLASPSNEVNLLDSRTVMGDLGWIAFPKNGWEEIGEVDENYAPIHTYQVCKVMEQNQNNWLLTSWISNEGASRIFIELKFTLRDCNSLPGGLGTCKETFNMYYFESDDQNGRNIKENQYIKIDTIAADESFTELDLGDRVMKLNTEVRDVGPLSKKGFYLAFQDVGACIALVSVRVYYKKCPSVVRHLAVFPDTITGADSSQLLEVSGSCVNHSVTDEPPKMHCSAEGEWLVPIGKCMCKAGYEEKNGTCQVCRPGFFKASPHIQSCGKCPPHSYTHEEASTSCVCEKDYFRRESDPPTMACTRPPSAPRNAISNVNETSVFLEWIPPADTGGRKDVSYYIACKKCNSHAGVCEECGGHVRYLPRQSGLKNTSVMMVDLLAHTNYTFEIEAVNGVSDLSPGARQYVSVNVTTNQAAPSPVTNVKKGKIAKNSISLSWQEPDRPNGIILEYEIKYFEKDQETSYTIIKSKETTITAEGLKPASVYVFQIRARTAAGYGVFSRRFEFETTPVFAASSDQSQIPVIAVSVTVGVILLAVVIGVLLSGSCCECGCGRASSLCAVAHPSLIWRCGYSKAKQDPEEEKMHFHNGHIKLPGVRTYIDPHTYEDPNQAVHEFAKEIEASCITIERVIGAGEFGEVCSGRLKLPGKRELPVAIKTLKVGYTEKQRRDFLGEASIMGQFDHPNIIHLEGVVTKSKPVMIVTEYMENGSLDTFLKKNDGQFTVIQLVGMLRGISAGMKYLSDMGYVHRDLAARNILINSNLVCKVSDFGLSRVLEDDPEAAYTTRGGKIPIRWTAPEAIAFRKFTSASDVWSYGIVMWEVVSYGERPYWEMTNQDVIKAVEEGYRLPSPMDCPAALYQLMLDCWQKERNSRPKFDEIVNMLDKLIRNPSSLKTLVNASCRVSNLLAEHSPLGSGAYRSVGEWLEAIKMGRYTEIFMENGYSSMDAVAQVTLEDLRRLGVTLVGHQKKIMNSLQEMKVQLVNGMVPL
For test [5] the target is unchanged. The following applies: at 10 µM.
For test [6], the target named is Ephrin type-A receptor 7 (Homo sapiens) (UniProt Q15375). The conditions noted are these: at 1 µM.
Chain of Ephrin type-A receptor 7 (Homo sapiens) (Q15375 28-998 limits assumed): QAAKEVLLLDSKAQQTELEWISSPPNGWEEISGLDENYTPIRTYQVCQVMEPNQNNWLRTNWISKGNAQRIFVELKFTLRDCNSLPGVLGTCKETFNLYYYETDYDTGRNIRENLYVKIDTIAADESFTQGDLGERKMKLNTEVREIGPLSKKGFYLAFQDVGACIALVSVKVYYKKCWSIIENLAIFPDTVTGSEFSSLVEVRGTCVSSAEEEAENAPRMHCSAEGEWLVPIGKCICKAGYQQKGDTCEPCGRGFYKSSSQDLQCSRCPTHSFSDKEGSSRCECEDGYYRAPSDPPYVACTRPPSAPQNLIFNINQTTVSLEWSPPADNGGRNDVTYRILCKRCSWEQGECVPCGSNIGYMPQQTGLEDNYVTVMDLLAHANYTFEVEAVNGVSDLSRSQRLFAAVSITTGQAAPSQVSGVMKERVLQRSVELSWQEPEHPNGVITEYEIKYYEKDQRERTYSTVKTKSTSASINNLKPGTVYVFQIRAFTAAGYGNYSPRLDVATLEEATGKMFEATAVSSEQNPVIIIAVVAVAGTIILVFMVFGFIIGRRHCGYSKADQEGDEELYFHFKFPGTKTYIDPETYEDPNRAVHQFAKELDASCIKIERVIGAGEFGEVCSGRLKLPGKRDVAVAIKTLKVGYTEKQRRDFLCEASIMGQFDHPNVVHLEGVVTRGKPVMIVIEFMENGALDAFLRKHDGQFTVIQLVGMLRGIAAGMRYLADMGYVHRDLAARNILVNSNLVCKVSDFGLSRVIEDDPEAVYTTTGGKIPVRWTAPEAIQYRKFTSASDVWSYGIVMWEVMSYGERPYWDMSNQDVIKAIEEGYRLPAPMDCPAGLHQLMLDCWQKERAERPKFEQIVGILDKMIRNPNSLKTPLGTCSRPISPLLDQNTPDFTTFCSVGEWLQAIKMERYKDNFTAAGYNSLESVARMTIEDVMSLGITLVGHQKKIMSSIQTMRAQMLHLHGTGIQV
Test [7] shares this target. The conditions noted are these: at 10 µM.
Test [8] has as its target T2, Ephrin type-A receptor 8 (Homo sapiens) (UniProt P29322).
T2 sequence (whole entry): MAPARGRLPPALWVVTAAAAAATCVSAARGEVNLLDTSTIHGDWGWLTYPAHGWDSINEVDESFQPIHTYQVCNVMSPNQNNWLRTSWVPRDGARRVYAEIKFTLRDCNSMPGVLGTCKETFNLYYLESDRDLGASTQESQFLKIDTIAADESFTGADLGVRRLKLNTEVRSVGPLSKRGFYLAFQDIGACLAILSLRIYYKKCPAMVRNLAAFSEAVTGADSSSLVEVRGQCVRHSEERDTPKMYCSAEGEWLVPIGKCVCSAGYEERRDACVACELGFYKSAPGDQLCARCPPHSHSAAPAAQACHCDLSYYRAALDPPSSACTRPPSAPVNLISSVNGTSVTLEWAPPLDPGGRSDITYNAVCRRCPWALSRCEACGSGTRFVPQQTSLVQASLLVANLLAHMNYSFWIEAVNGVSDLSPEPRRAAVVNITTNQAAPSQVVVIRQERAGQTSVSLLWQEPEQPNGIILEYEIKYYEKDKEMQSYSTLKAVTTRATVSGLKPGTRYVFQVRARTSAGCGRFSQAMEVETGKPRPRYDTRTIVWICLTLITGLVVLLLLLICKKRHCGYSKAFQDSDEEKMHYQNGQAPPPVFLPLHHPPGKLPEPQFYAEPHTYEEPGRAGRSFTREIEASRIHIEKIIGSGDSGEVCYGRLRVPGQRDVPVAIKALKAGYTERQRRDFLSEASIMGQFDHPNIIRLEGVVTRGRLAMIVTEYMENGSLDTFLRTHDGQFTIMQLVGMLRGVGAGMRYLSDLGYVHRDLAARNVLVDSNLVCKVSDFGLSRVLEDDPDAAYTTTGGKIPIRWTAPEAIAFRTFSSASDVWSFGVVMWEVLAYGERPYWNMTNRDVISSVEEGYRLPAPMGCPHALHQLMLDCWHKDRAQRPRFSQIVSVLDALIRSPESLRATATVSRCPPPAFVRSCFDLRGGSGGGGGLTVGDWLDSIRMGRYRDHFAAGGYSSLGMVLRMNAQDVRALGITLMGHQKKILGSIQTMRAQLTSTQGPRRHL
The following applies: at 1 µM.

In test [9] the target is T2, Ephrin type-A receptor 8 (Homo sapiens). The following applies: at 10 µM.
Test [10] has as its target T3, Ephrin type-B receptor 1 (Homo sapiens) (UniProt P54762).
T3 sequence (whole entry): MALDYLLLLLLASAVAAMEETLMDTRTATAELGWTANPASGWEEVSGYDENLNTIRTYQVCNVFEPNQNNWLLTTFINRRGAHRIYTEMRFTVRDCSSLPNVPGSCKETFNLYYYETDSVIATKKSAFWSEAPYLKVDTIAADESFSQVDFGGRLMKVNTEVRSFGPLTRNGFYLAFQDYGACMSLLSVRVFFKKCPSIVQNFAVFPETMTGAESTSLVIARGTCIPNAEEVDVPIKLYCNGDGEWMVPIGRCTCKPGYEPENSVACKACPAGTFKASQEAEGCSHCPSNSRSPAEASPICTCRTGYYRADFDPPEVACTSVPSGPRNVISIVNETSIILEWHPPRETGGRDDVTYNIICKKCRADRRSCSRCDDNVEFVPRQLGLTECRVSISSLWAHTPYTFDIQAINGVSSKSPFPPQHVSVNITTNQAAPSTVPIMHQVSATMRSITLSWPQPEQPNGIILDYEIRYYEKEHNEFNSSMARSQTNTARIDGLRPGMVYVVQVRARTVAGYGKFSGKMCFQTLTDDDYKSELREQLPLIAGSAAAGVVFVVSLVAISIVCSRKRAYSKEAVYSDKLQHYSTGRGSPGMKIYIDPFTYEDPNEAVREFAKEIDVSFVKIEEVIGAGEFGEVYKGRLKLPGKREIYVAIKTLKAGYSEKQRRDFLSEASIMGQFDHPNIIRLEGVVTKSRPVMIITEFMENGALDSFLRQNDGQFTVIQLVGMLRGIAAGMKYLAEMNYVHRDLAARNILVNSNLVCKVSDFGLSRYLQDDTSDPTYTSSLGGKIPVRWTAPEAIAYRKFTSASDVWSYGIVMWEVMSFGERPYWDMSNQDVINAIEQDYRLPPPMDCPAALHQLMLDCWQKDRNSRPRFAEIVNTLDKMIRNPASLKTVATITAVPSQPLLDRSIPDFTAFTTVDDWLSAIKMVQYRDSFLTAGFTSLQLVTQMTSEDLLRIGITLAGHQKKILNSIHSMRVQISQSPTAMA
The following applies: at 1 µM.

On to `Cn1cnc2cc3c(Nc4cccc(Br)c4)ncnc3cc21`, for which the residual activity in test [1] amounted to 30%; in test [2], 106%; in test [3], 88%; in test [4] it was 82%; in test [5], 40%; in [6] it was 77%. For the same molecule, the residual activity amounted to 39% in [7], 86% in test [8], 63% in [9] and 70% in test [10].
